Holding throughout (details): primary human HUVEC with PBMC; actives raise or lower the signal
Read-out in assay [1]: Interleukin-1 alpha (IL1a), IL1A (gene 3552)
The experiment in a line: BSK_LPS_IL1a: BioMAP Diversity Plus: LPS Assay for Interleukin-1 alpha (IL1a) Biomarker Activity (AID 2283080). A digest of the protocol: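 Primary human HUVEC and PBMC co-culture stimulated with LPS is dosed and harvested at 24 h. Both increases and decreases in ELISA-measured IL-1a are scored relative to DMSO.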

Read-out in assay [2]: Monocyte Chemoattractant Protein-1 (MCP1), CCL2 (gene 6347)
The experiment in a line: BSK_LPS_MCP1: BioMAP Diversity Plus: LPS Assay for Monocyte Chemoattractant Protein-1 (MCP1) Biomarker Activity (AID 2283081). A digest of the protocol: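 Values derive from bidirectional fitting against DMSO of ELISA-measured MCP-1 in a human primary endothelial and mononuclear cell co-culture, 24 h after chemical addition under LPS activation.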

The nature of assay [3]: BSK_LPS_PGE2: BioMAP Diversity Plus: LPS Assay for Prostaglandin E2 (PGE2) Biomarker Activity (AID 2283082). A digest of the protocol: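 Endpoint derived from bidirectional curve fitting versus DMSO of ELISA-measured PGE2 in LPS-stimulated human primary vascular co-culture (HUVEC with PBMC) harvested at 24 h.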
Read-out in assay [4]: Macrophage colony-stimulating factor (MCSF), CSF1 (gene 1435)
The experiment in a line: BSK_LPS_MCSF: BioMAP Diversity Plus: LPS Assay for Macrophage colony-stimulating factor (MCSF) Biomarker Activity (AID 2283083). A digest of the protocol: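 Bidirectional fit versus DMSO of ELISA-measured M-CSF in co-cultured human umbilical vein endothelial cells and PBMC, sampled 24 h after dosing.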

Read-out in assay [5]: Tissue Factor, F3 (gene 2152)
The experiment in a line: BSK_LPS_TissueFactor: BioMAP Diversity Plus: LPS Assay for Tissue Factor Biomarker Activity (AID 2283084). A digest of the protocol:
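Read-out: CD142 ELISA, 24 h. System: LPS-driven human endothelial/PBMC co-culture. Analysis: up- or down-signal fitted against DMSO.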

Read-out in assay [6]: Tumor necrosis factor (Homo sapiens) (UniProt P01375)
In words: BSK_LPS_TNFa: BioMAP Diversity Plus: LPS Assay for Tumour Necrosis Factor alpha (TNFa) Biomarker Activity (AID 2283085).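 On AC50: TNFa protein level quantified by ELISA in the co-culture.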 A digest of the protocol: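 Primary human vascular co-culture of HUVEC and PBMC; TNFa ELISA 24 h after treatment, analysed as increase or decrease relative to DMSO control.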

Read-out in assay [7]: Vascular cell adhesion molecule 1 (VCAM1), VCAM1 (gene 7412)
In words: BSK_LPS_VCAM1: BioMAP Diversity Plus: LPS Assay for Vascular cell adhesion molecule 1 (VCAM1) Biomarker Activity (AID 2283086). The essentials:
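Primary human vascular co-culture (umbilical vein endothelium plus PBMC) stimulated with LPS received chemical; 24 h later VCAM-1 was read by ELISA. Overt cytotoxicity was assessed by sulforhodamine B staining of parallel cultures at the same time point.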

Read-out in another assay: CD38, CD38 (gene 952)
In words: BSK_SAg_CD38: BioMAP Diversity Plus: SAg Assay for CD38 Biomarker Activity (AID 2283087). A digest of the protocol:
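Fluorescence ELISA of cell-surface CD38 served as the read-out, with either increase or decrease fitted against DMSO controls. Cells were a human umbilical vein endothelium plus PBMC co-culture under SEB/TSST-1 stimulation, measured 24 h after dosing.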

Read-out in a further assay: CD40, CD40 (gene 958)
In words: BSK_SAg_CD40: BioMAP Diversity Plus: SAg Assay for CD40 Biomarker Activity (AID 2283088). The essentials:
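Endpoint derived by fitting increases or decreases versus DMSO controls. CD40 is detected by fluorescence ELISA in a human vascular co-culture of endothelium and PBMC at 24 h.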

Read-out in a further assay: CD69, CD69 (gene 969)
The experiment in a line: BSK_SAg_CD69: BioMAP Diversity Plus: SAg Assay for CD69 Biomarker Activity (AID 2283089).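 On AC50: cell surface CD69 protein quantified by ELISA with fluorescence detection.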 A digest of the protocol: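 HUVEC co-cultured with PBMC were dosed with chemical, and CD69 was measured by ELISA with fluorescence read-out 24 h later. Bidirectional curve fitting used DMSO as negative control and activity baseline.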

Where a structure was tested more than once in an assay, its records may differ in their call. The source made the active and inactive calls. How the source made its calls: active means hit-call score of the fitted dose curve at least 0.9, where 1 is the maximum; inactive means score below 0.9.

Chain of Tumor necrosis factor (Homo sapiens) (P01375 whole entry, looked up): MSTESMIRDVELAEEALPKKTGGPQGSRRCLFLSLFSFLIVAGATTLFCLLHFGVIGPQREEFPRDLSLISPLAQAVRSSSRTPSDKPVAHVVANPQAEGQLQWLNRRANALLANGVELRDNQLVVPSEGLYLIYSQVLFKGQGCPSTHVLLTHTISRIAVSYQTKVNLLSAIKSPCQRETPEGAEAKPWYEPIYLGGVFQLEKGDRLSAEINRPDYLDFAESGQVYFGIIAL

Turning to `Cc1ccc([N+](=O)[O-])cc1C`, the result in assay [1], in [2], in assay [3], in assay [4], in assay [5] and in [6] was inactive. Also, the outcome in assay [7] is “inactive”; with CD38, CD38 (gene 952), “inactive”; in the assay with CD40, CD40 (gene 958), “inactive”; with CD69, CD69 (gene 969) it was “inactive”.

With `Cc1ccc(N)cc1N`, the result in [1], in assay [2], in assay [3], in [4], in assay [5] and in [6] was inactive. Also, the outcome in assay [7] is “inactive”; with CD38, CD38 (gene 952), “inactive”; with CD40, CD40 (gene 958), “inactive”; with CD69, CD69 (gene 969) it was “inactive”.

As for `CCCCN(CCCC)N=O`, the outcome in [1], in assay [2], in assay [3], in assay [4], in assay [5] and in assay [6] was inactive. Further, the outcome is “inactive” in [7]; “inactive” with CD38, CD38 (gene 952); “inactive” with CD40, CD40 (gene 958); “inactive” in the assay with CD69, CD69 (gene 969).

In the case of `COC(=O)C(F)(F)C(F)(F)OC(F)(C(F)(F)F)C(F)(F)OC(F)=C(F)F` (centres undefined), the result in assay [1], in assay [2], in assay [3], in [4], in [5] and in assay [6] was inactive. For the same compound, the outcome in [7] was “inactive”; with CD38, CD38 (gene 952), “inactive”; in the assay with CD40, CD40 (gene 958), “inactive”; with CD69, CD69 (gene 969) it was “inactive”. Moreover, the AC50 (as a rule, the concentration at which the activity in the assay is half-maximal) with CD38, CD38 (gene 952) was 0.864 µM (active).

As to `CC(C)(C)c1ccc(O)cc1`, the outcome in assay [1], in assay [2], in [4], in assay [5], in assay [6] and in assay [7] was inactive. Moreover, the outcome is “inactive” with CD38, CD38 (gene 952); “inactive” in the assay with CD40, CD40 (gene 958); “inactive” in the assay with CD69, CD69 (gene 969). Also, the AC50 in assay [3] is 3.65 µM (active).

For the compound `OCC(F)(F)OC(F)(F)C(F)(F)OC(F)(F)C(F)(F)OC(F)(F)CO`, the result in [1], in assay [2], in [3], in assay [4], in assay [5] and in assay [6] was inactive. Also, the outcome was “inactive” in assay [7]; “inactive” with CD38, CD38 (gene 952); “inactive” with CD40, CD40 (gene 958); “inactive” with CD69, CD69 (gene 969). For the same compound, the AC50 with CD38, CD38 (gene 952) was 24.3 µM (active); in the assay with CD40, CD40 (gene 958) it was 30 µM (active); in the assay with CD69, CD69 (gene 969) it was 12.9 µM (active).

As to `Nc1ccc2ccccc2c1`, the result in [1], in [2], in assay [3], in [4], in assay [5] and in assay [6] was inactive. The outcome is “inactive” in assay [7]; “inactive” in the assay with CD38, CD38 (gene 952); “inactive” with CD40, CD40 (gene 958); “inactive” with CD69, CD69 (gene 969).

As to `Nc1ccc(Cl)cc1`, the outcome in assay [1], in assay [2], in assay [3], in assay [4], in [5] and in assay [6] was inactive. The outcome was “inactive” in assay [7]; “inactive” with CD38, CD38 (gene 952); “inactive” in the assay with CD40, CD40 (gene 958); “inactive” with CD69, CD69 (gene 969).

Consider `ClC(Cl)c1ccccc1`, for which the result in assay [1], in [2], in [3], in assay [4], in assay [5] and in assay [6] was inactive. For the same compound, the outcome in [7] is “inactive”; with CD38, CD38 (gene 952), “inactive”; with CD40, CD40 (gene 958), “inactive”; with CD69, CD69 (gene 969) it was “inactive”.

In the case of `N#Cc1c(-c2ccc(Cl)cc2)[nH]c(C(F)(F)F)c1Br`, the AC50 was 1.36 µM (active) in [1]; 0.949 µM (active) in [3]; 0.016 µM (active) in [6]; 3.97 µM (active) in assay [7]; 0.343 µM (active) with CD38, CD38 (gene 952); 0.34 µM (active) in the assay with CD40, CD40 (gene 958). For the same compound, in the assay with CD69, CD69 (gene 969), the AC50 was 0.472 µM (active). Further, the outcome in [2], in assay [4] and in assay [5] was inactive.

On to `O=[N+]([O-])c1ccccc1`, for which the result in assay [1], in [2], in assay [3], in assay [4], in assay [5] and in assay [6] was inactive. Moreover, the outcome in assay [7] is “inactive”; with CD38, CD38 (gene 952), “inactive”; with CD40, CD40 (gene 958) it was “inactive”; with CD69, CD69 (gene 969) it was “inactive”.

As for `OCC(F)(F)OC(F)(F)C(F)(F)OC(F)(F)CO`, the result in assay [1], in assay [2], in assay [3], in [4], in assay [5] and in assay [6] was inactive. Also, the outcome in assay [7] is “inactive”; with CD38, CD38 (gene 952), “inactive”; with CD40, CD40 (gene 958), “inactive”; in the assay with CD69, CD69 (gene 969), “inactive”.

For `CC(Cc1ccc(OCC(=O)O)cc1)NCC(O)c1csc(C(F)(F)F)n1` (centres undefined), the result in assay [1], in assay [2], in [3], in assay [4], in [5] and in assay [6] was inactive. Besides, the outcome in [7] is “inactive”; with CD38, CD38 (gene 952), “inactive”; with CD40, CD40 (gene 958), “inactive”; in the assay with CD69, CD69 (gene 969), “inactive”.

On to `N#Cc1cc([N+](=O)[O-])ccc1N`, for which the outcome in assay [1], in assay [2], in [3], in assay [4], in assay [5] and in assay [6] was inactive. The outcome was “inactive” in assay [7]; “inactive” in the assay with CD38, CD38 (gene 952); “inactive” with CD40, CD40 (gene 958); “inactive” with CD69, CD69 (gene 969).

With `CC(C)(C)OOC(C)(C)C`, the result in assay [1], in assay [2], in [3], in [4], in assay [5] and in assay [6] was inactive. Besides, the outcome is “inactive” in assay [7]; “inactive” in the assay with CD38, CD38 (gene 952); “inactive” with CD40, CD40 (gene 958); “inactive” with CD69, CD69 (gene 969).

In the case of `NC(=O)C(F)(F)C(F)(F)F`, the outcome in assay [1], in assay [2], in [3], in assay [4], in assay [5] and in [6] was inactive. The outcome in assay [7] was “inactive”; with CD38, CD38 (gene 952) it was “inactive”; with CD40, CD40 (gene 958), “inactive”; with CD69, CD69 (gene 969), “inactive”.

As to `O=C(O)C1C(C(=O)O)C2(Cl)C(Cl)=C(Cl)C1(Cl)C2(Cl)Cl` (centres undefined), the outcome in [1], in assay [2], in assay [3], in assay [4], in [5] and in assay [6] was inactive. Besides, the outcome was “inactive” in assay [7]; “inactive” in the assay with CD38, CD38 (gene 952); “inactive” with CD40, CD40 (gene 958); “inactive” in the assay with CD69, CD69 (gene 969).

Consider `Cc1ccc(O)cc1C`, for which the result in [1], in assay [2], in assay [4], in [5], in assay [6] and in assay [7] was inactive. For the same compound, the outcome with CD38, CD38 (gene 952) is “inactive”; with CD40, CD40 (gene 958) it was “inactive”; in the assay with CD69, CD69 (gene 969), “inactive”. Besides, the AC50 in assay [3] was 4.57 µM (active).

In the case of `[N-]=[N+]=[N-]`, the outcome in assay [1], in assay [2], in assay [3], in assay [4], in [5] and in assay [6] was inactive. Further, the outcome in assay [7] is “inactive”; with CD38, CD38 (gene 952), “inactive”; with CD40, CD40 (gene 958) it was “inactive”; with CD69, CD69 (gene 969), “inactive”.

For the compound `CCOP(=S)(NC(C)C)Oc1ccccc1C(=O)OC(C)C` (centres undefined), the result in [1], in assay [2], in [3], in assay [4], in assay [5] and in [7] was inactive. In addition, the outcome is “inactive” with CD38, CD38 (gene 952); “inactive” in the assay with CD40, CD40 (gene 958); “inactive” in the assay with CD69, CD69 (gene 969). Moreover, the AC50 in assay [6] was 4.8 µM (active).
